Screening results as filed in PubChem BioAssay.
SW480 rereplic: inducers of DNA re-replication in SW480 colon cancer cells. SW480 DNA re-replication, Hoechst DNA content imaging, 48 h. 1.8% of 340,000 active. AID 624297. Potency, µM (titrated, usually from 46.1 µM), for inactives: top-dose re-replication activation, hits mostly activators; further: % of control where 0% means no effect; nearly all actives have a fitted effect of over 55% in size
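Treated cells incubate 48 hr (37 C, 5% CO2), are stained 40 min with Hoechst, and nuclear fluorescence is enumerated; a rise in nuclei with high DNA signal marks re-replication.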
HT1080 IDH1KD tx: kills HT-1080 cells with IDH1 knockdown; HT-1080 IDH1 knockdown viability, ATP luminescence, 48 h; Potency, µM (titrated, usually from 46.1 µM), inactives show top-dose activity, negative = toxicity, actives largely listed as cytotoxic; 2% of 360,000 active;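 further: 0% = DMSO wells and -100% = cell-free medium wells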
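IDH1KD HT-1080 cells, 750/well, RPMI + 5% FBS; compound pinned after 2 h settling; 48 h, 37 °C; CellTiter-Glo luminescence; % activity normalised to DMSO and no-cell wells; curves fitted, classed by r2 and efficacy.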
KB-V1 MDR tox: kills drug-selected multidrug resistant KB-V1 cells | Potency, µM (highest dose often 46.1 µM), most hits filed as cytotoxic | KB-V1 MDR cells viability, CellTiter-Glo, 72 h | 3.4% of 400,000 active | AID 1347076; further: on the % scale 0 is the no-effect control and ±100 the full control effect; nearly all actives have a fitted effect of over 60% in size
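Following 72 h at 37 degrees C with compound, KB-V1 cell viability was read by CellTiter-Glo luminescence, medium being phenol-red-free DMEM plus 10% FBS; concentration-response parameters came from normalized, curve-fitted qHTS data.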
MCF10A rerep: DNA re-replication induction in MCF 10a cells | AID 624296 | 2.9% of 350,000 active | Potency, µM (series often up to 46.1 µM), inactives show at the highest dose activity, positive = re-replication, actives largely listed as activators | MCF 10A DNA re-replication, Hoechst nuclear intensity, 48 h; further: % of control where 0% means no effect; nearly all actives have a fitted effect of over 50% in size
HT1080NT lethal: kills 2HG-producing HT-1080-NT fibrosarcoma cells; HT-1080-NT fibrosarcoma viability, CellTiter-Glo ATP luminescence, 48 h; Potency, µM (doses to about 46.1 µM), inactives show at the top dose activity, negative = less viability, usual class: cytotoxic; 1.6% of 360,000 active;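 further: NT is the 2HG producing partner of a matched IDH1 knockdown line; 0% = DMSO-treated cells and -100% = media-only wells without cells; nearly all actives have a fitted effect of over 55% in size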
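HT-1080-NT fibrosarcoma cells (2HG-overproducing), 750 cells/well in RPMI with 5% FBS, dosed after 2 h and incubated 48 h at 37C. CellTiter-Glo luminescence normalized to DMSO and no-cell wells; concentration-response curves fitted and classed.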
KB-3-1 tox: KB-3-1 parental cell cytotoxicity | KB-3-1 viability, CellTiter-Glo ATP luminescence, 72 h | Potency, µM (doses to about 46.1 µM), hits mostly cytotoxic | 1.4% of 400,000 active; further: on the % scale 0 is the no-effect control and ±100 the full control effect; nearly all actives have a fitted effect of over 60% in size
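Cytotoxicity in the drug-sensitive parental line KB-3-1 was scored as loss of CellTiter-Glo luminescence following 72 h incubation with compound. Values come from curve fitting of normalized concentration-response data.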
Starred values were filed as active, the others as inactive; i = inactive; ? = inconclusive; · = no result shown. Rows were chosen to be rich in hits. Some 8% of all compounds tested hit in one or more screens of this group. The call rests on the fitted dose curve; in most records, active means well fitted curve in the direction sought with a large enough effect; inconclusive means small, poorly fitted or top-dose-only effect, or another doubt; inactive means no such curve, though single readings can be large; an effect the other way counts as inactive or inconclusive. Potency means the concentration at half of the fitted maximal effect.

SMILES	SW480 rereplic	HT1080 IDH1KD tx	KB-V1 MDR tox	MCF10A rerep	HT1080NT lethal	KB-3-1 tox
COc1ccc(-c2cc3ccccc3oc2=O)cc1NC(=O)c1ccc([N+](=O)[O-])o1	9.2µM*	?	?	7.3µM*	-11%	?
CCOc1ccc(-c2ccc(SC)nn2)cc1	5%	23µM*	12µM*	-5%	16µM*	?
COc1ccc(CCC(=O)Nc2nnc(C)s2)cc1	1%	8%	i	-7%	23%	i
CCOC(=O)c1sc(NC(=O)Nc2ccc(F)cc2)nc1C	-9%	-2%	?	13%	-7%	?
COc1ccccc1CCNC(=O)c1cc(-c2ccccn2)nc2ccccc12	9%	6%	?	2%	-1%	i
CC(C(Sc1ccccc1N)c1ccccc1)[N+](=O)[O-] (stereo unspecified)	10%	?	i	?	?	12µM*
O=C(c1ccccc1)c1nn(-c2ccccc2)c2nnc(Cc3ccccc3)c(=O)n12	18µM*	-25%	?	23µM*	-3%	?
Cc1ccc(NS(=O)(=O)c2ccc(C3CCCCC3)cc2)cc1	-4%	-25%	21µM*	23µM*	-24%	?
N/C(Cc1ccc([N+](=O)[O-])cc1)=N\OC(=O)c1ccc2ccccc2c1	23%	?	i	?	18µM*	i
COc1cccc(CN(C)C(=O)c2[nH]c(C)c(C(C)=O)c2C)c1OC	-1%	-25%	18µM*	7%	-15%	7.3µM*
O=C1/C(=C/c2ccc(O)cc2)COc2ccccc21	18µM*	?	i	?	?	i
N#CC1C(=O)c2ccccc2C1c1ccccc1 (stereo unspecified)	18µM*	12µM*	i	15µM*	?	i
COc1ccc(Cn2cc(CN3CCc4onc(-c5ccc(Br)cc5)c4C3=O)nn2)cc1	·	?	21µM*	·	?	?
COc1ccc(S(=O)(=O)N2CCSC2c2ccccc2)cc1 (stereo unspecified)	8%	-29%	23µM*	?	-7%	?
CCN(CC)CCN1C(=O)C(=O)/C(=C(/O)c2ccc(C)cc2)C1c1cccnc1 (stereo unspecified)	6%	7%	i	-6%	8%	i
O=C(c1ccccc1)c1cnc(Nc2ccccc2Cl)s1	22%	-15%	13µM*	?	-3%	i
COc1cccc2c1C(=O)c1c(O)c3c(c(O)c1C2=O)C[C@](O)(C(C)=O)C[C@H]3O[C@@H]1C[C@@H](N)[C@@H](O)[C@@H](C)O1	-132%	0.41µM*	i	-36%	0.65µM*	?
COc1ccc(Cl)cc1NC(=O)C(=O)N/N=C/c1cc(C)n(-c2ccc(C)cc2)c1C	-3%	4%	i	?	-3%	i
CN(C)S(=O)(=O)c1cccc(NC(=O)CSc2nc3ccccc3n2-c2ccccc2)c1	?	?	2.3µM*	?	-23%	?
COc1ccc(C(CNC(=O)Cc2ccc(-c3ccccc3)cc2)N(C)C)cc1 (stereo unspecified)	18µM*	21µM*	i	?	18µM*	i
COc1cccc(CNc2ncc(C(=O)Nc3cc(OC)c(OC)c(OC)c3)c(C)n2)c1	?	?	i	?	?	8.2µM*
Cc1cccc2sc(NNC(=O)c3ccc(S(=O)(=O)N4CC(C)CC(C)C4)cc3)nc12 (stereo unspecified)	9.2µM*	16µM*	i	?	?	?
Cc1nc(NC(=O)c2ccco2)sc1C(=O)O	-9%	23µM*	4.6µM*	1%	23µM*	13µM*
C=C(CN(C)C)C(=O)c1cc(C)ccc1C	5.8µM*	4.6µM*	?	2.6µM*	?	?
Cc1ccc(NC(=O)COC(=O)c2cc(=O)c3ccccc3o2)c(Br)c1	-21%	-6%	?	21%	-6%	i
SMILES	SW480 rereplic	HT1080 IDH1KD tx	KB-V1 MDR tox	MCF10A rerep	HT1080NT lethal	KB-3-1 tox
Brc1ccc2c(c1)OCCOCCOc1cc(Br)ccc1OCCOCCOCCO2	?	18µM*	2.3µM*	?	?	?
COCC(=O)N1CCCc2ccccc21	?	1%	?	0%	-8%	i
Cc1ccc2c(=O)n3c(nc2c1)C(Cc1ccc(O)cc1)NC(=O)c1cccnc1-3 (stereo unspecified)	·	-2%	?	·	-1%	i
CC1(C)Cc2c(c(-c3ccccc3Cl)[nH]c(=O)c2C#N)CO1	1%	0%	i	-2%	-3%	i
O=C(N/N=C/c1c[nH]c2ccccc12)c1cc(-c2ccccc2)n[nH]1	-11%	?	i	17%	?	i
O=c1[nH]c(-c2ccco2)nc2sc3c(c12)CCCC3	1%	28%	18µM*	-6%	7%	i
COc1cc(Cl)c(C)cc1NC(=O)CSc1ccc(NC(C)=O)cc1	-2%	0%	i	3%	4%	i
Cc1cc(-c2ccc(NS(=O)(=O)c3ccccc3)c(C)c2)ccc1NS(=O)(=O)c1ccccc1	1%	-14%	i	?	-20%	?
O=C(/C=C/c1cccc([N+](=O)[O-])c1)Nc1ccc(NC(=O)c2cccs2)cc1	-2%	7%	i	-8%	6%	i
CC(C)(C)OC(=O)N(CCc1ccccc1)Cc1ccccc1OCc1ccc(NC(=O)C2CCC2)cc1	?	-24%	?	6.5µM*	-14%	?
COC(=O)N1C(=O)[C@](c2ccc(Cl)cc2)(C(C)C)N1C(=O)OC	?	-13%	i	?	-24%	i
Cc1ccc(Nc2ncnc3c2nnn3Cc2ccccc2)cc1	0%	-14%	i	18%	-7%	i
C=CCn1c(-c2cc(OC)c(OC)c(OC)c2)n[nH]c1=S	-4%	?	?	-18%	7%	i
Cc1ccc(-c2ccc(CN3C(C(C)C)C(=O)N(Cc4cn(CCC5OCCO5)nn4)CCS3(=O)=O)cc2)c(C)c1 (stereo unspecified)	·	23µM*	?	·	?	?
COc1ccc(C2(O)CC3CCC(C2)N3c2nc(C)cc(C)c2C#N)cc1 (stereo unspecified)	13%	?	?	15%	-28%	?
Cc1ccc(Nc2nc(CSc3nnc(-c4ccccc4C)n3C)cs2)cc1	-65%	-13%	6.5µM*	?	-6%	?
Cc1cc(C)cc(NS(=O)(=O)c2cnc(Cl)c(Cl)c2)c1	0%	?	i	?	?	i
CN(CCC#N)c1ccc(/C=C(\C#N)c2ccccn2)cc1	14%	-6%	5.2µM*	?	-2%	?
